rCAG RNA binder – r(CAG) repeat RNA binding; TO-PRO-1 dye displacement fluorescence; inhibition, % at 3 µM; actives 1.3% (n = 370,000); AID 651821;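 active means inhibition above the plate cutoff, the mean of all test compounds on that plate plus 3 SD, cut at about 35% in these data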;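 further: higher means more dye released from RNA so lower well fluorescence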
ABCB6 inh MLPCN – human ABCB6 transporter inhibition; Q9NP58; K562-ABCB6 porphyrin accumulation, flow cytometry, 1 h; active compounds read low; fluorescence ratio to DMSO, % at 10 µM; actives 0.19% (n = 360,000); AID 602162;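 active means fluorescence ratio to DMSO below 75%, the collection mean minus 3 SD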;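 further: signal is porphyrin accumulated inside mitochondria; lower ratio means ABCB6 inhibition with less porphyrin fluorescence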
Target sequence (Q9NP58 whole entry, looked up): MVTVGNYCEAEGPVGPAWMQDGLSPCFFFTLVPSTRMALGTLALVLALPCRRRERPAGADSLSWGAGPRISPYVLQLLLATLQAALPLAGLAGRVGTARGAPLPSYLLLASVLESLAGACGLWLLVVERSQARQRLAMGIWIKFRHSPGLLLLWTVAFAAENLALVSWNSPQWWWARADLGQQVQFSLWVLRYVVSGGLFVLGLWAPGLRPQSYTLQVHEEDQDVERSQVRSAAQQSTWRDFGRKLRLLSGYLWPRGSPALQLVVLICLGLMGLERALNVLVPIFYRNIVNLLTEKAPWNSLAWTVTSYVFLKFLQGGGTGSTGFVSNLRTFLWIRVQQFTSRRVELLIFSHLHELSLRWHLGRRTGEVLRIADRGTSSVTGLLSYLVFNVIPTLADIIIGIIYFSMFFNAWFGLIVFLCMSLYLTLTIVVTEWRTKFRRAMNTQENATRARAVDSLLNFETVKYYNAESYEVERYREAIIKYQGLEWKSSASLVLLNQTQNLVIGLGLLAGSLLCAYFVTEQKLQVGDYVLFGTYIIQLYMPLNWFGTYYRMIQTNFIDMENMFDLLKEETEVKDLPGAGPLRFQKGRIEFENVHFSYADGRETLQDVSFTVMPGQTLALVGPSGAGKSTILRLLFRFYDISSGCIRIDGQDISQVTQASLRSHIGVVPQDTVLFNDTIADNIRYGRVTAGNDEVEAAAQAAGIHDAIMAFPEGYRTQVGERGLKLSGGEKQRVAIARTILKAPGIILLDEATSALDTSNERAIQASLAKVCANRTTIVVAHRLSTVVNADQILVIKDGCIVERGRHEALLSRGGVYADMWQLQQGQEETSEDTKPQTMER
PG9 binder – PG9 antibody binding by small molecule | inhibition, % at 6.7 µM | TR-FRET gp120-PG9 antibody binding | actives 0.43% (n = 360,000); in the data active means inhibition above about 8.5%
Exocytosis inh – blocks lytic granule exocytosis | TALL-104 LAMP-1 surface exposure, flow cytometry; cells stimulated with thapsigargin and PMA | inhibition, % at 10 µM | actives 0.66% (n = 360,000) | AID 651702;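 active means inhibition above about 55%, limit read from the data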
rCAG bind conf – r(CAG) RNA repeat binding, confirmation. shares compounds with rCAG RNA binder. TO-PRO-1 dye displacement fluorescence. inhibition, % at 3 µM. actives 70% (n = 4,300). AID 652065;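 active means inhibition above a per-plate cutoff, the mean inhibition of sample wells plus 3 SD, cut at about 35% in these data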;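 further: loss of TO-PRO-1 fluorescence as compound displaces dye from 1x1 AA loop RNA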
DNA CAG counter – counter-screen for rCAG RNA binders: DNA CAG dye complex inhibitors; shares compounds with rCAG RNA binder; d(CAG) DNA oligo TO-PRO-1 dye displacement, fluorescence; inhibition, % at 3 µM; actives 94% (n = 4,300); AID 652068;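 active means inhibition above its plate's cutoff, the mean test-well inhibition plus 3 SD, cut at about 4.8% in these data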;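 further: hits displace the dye from DNA and so lower well fluorescence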
DNA CAG DR – DNA CAG dye complex inhibition, dose response counter-screen; DNA CAG/GTC duplex TO-PRO-1 dye displacement fluorescence; IC50, µM; actives 20% (n = 250); shares compounds with rCAG RNA binder; AID 686960; in the data active means IC50 below about 10 µM
Large screens that a line does not name were inactive (follow-up assays come after a bar, where shown). The list is not random: actives were taken first. Their share in the collection is about 2.5%.

CC(C)(C)c1ccc(S(=O)(=O)NC(=O)C2(C)CCN2C(=O)Cc2ccccc2Cl)cc1 (stereo unspecified)	rCAG RNA binder 47 | rCAG bind conf 56 | DNA CAG counter 21
O=C(Nc1ccccc1N1CCOCC1)c1cc2ccccc2o1	none
COc1cc(OC)c(OC)cc1CNCc1ccco1	none
Cc1nc(N)[nH]c(=O)c1CCCNS(=O)(=O)c1ccc([N+](=O)[O-])cc1	none
COC(=O)c1sc(-c2ccc(Cl)cc2)cc1NC(=O)c1ccccc1C(=O)O	rCAG RNA binder 70.5 | rCAG bind conf 80.0 | DNA CAG counter 46.0
CCOc1ccc(S(=O)(=O)N(C(=O)c2ccco2)c2cc3sc(=O)oc3c3ccccc23)cc1	rCAG RNA binder 78 | rCAG bind conf 48 | DNA CAG counter 26
COc1ccc(C=NNC(=O)c2ccccc2NS(=O)(=O)c2cccs2)cc1O	rCAG RNA binder 36 | rCAG bind conf 37 | DNA CAG counter 10
COc1ccc2nc(-n3c(O)c(C4=c5ccccc5=NC4=O)[nH]c3=S)sc2c1	rCAG RNA binder 49.5 | rCAG bind conf 93.6 | DNA CAG counter 78.5
COc1ccc2nc(N3C(=O)C(O)=C(C(=O)c4ccco4)C3c3ccc(OC)c(OC)c3)sc2c1 (stereo unspecified)	rCAG RNA binder 56 | rCAG bind conf 69 | DNA CAG counter 25 | DNA CAG DR inactive
CCN(CC)c1ccc(C(=O)OCc2cc(=O)oc3cc(O)ccc23)cc1	rCAG RNA binder 36 | rCAG bind conf 43 | DNA CAG counter 19
COc1cccc2cc(C(=O)C3=C(O)C(=O)N(c4cc(C)on4)C3c3cccs3)oc12 (stereo unspecified)	rCAG RNA binder 44, Exocytosis inh inconclusive | rCAG bind conf 62 | DNA CAG counter 27
Cc1ccc2nc(NC(=O)Cc3cccs3)sc2c1	none
O=C(Nc1ccc(S(=O)(=O)Nc2ncccn2)cc1)c1ccccc1NS(=O)(=O)c1ccc(Cl)cc1	rCAG RNA binder 42 | rCAG bind conf 66 | DNA CAG counter 26
CC(C)C[C@@]12C(=O)N(c3cccc(F)c3)C(=O)N1[C@H](c1ccc(Cl)cc1)[C@@H]1C(=O)N(C3CCCCC3)C(=O)[C@@H]12	none
CC1=C(C(=O)OC(C)C)C(c2ccc(Cl)cc2)n2c(sc(=Cc3ccc(OCC(=O)O)cc3)c2=O)=N1 (stereo unspecified)	rCAG RNA binder 42 | rCAG bind conf 64 | DNA CAG counter 30 | DNA CAG DR inactive
COc1ccc(O)c(/C=N/NC(=S)NCCc2ccccc2)c1	none
COc1cccc(-c2cnc(C(O)c3c(C)ccc4ccccc34)[nH]2)c1 (stereo unspecified)	none
CCOC(=O)CNS(=O)(=O)c1ccc2c3c(cccc13)C(=O)N2CC	none
CC(C)CN(C(=O)CN(C)C(=O)c1ccco1)c1c(N)n(CC(C)C)c(=O)[nH]c1=O	none
CCOc1ccc(Oc2ccc(NS(=O)(=O)c3ccc(CCC(=O)O)cc3)cc2)cc1	rCAG RNA binder 43 | rCAG bind conf 38 | DNA CAG counter 11
O=C(O)c1ccc(NS(=O)(=O)c2ccc(NC(=O)c3ccccc3Cl)cc2)cc1	none
Cc1ccccc1NC(=O)CC1S/C(=N/c2nccs2)N(C)C1=O (stereo unspecified)	none
O=[N+]([O-])c1ccc(S(=O)(=O)Nc2ccc(-c3ccccc3)cc2)cc1	rCAG RNA binder 45 | rCAG bind conf 35 | DNA CAG counter 8.7
CCCC(C(=O)Nc1ccc(S(=O)(=O)Nc2nccs2)cc1)c1ccccc1 (stereo unspecified)	rCAG RNA binder 49 | rCAG bind conf 36 | DNA CAG counter 9.7
Cc1ccc(S(=O)(=O)N(CC(=O)Nc2ccccc2C(=O)O)c2ccccc2)cc1	rCAG RNA binder 41 | rCAG bind conf inactive | DNA CAG counter 8.4
CNc1c2cccc(C)c2nc2c(C(=O)NCCN(C)C)cccc12	none
COC(=O)[C@]12C[C@H](CC(=O)N3CCN(C(=O)c4ccco4)CC3)C(=O)N(CCC3=CCCCC3)C1=C[C@H](C(C)C)O[C@@H]2C1CC1	none (no result: ABCB6 inh MLPCN, PG9 binder, Exocytosis inh)
O=C(Nc1ccc([N+](=O)[O-])cc1)Nc1nc(-c2ccc(Cl)s2)cs1	rCAG RNA binder 51 | rCAG bind conf 68 | DNA CAG counter 48
CC(C)(C)c1ccc(NC(=O)COC(=O)C2(C)CC2(Cl)Cl)cc1 (stereo unspecified)	none
COc1ccc(OCC(=O)Nc2ccc(C(=O)Nc3ccccc3C(=O)O)cc2)cc1	rCAG RNA binder 73 | rCAG bind conf 75 | DNA CAG counter 30 | DNA CAG DR inactive
Cc1csc(NC(=O)Nc2cccc(Cl)c2)n1	rCAG RNA binder 46 | rCAG bind conf inactive | DNA CAG counter 16
CCCOc1ccc(C(=O)N2CCC(Oc3cccnc3)CC2)cc1	none (no result: ABCB6 inh MLPCN, PG9 binder, Exocytosis inh)
COc1ccc(S(=O)(=O)n2cccc2)cc1	none
O=C(CC(c1ccc(F)cc1)c1ccco1)N1CCCC1 (stereo unspecified)	none
CCCN1CCN(C(=S)Nc2ccc([N+](=O)[O-])cc2)CC1	none
CC(=O)c1ccc(OCc2nnn(CC(=O)O)c2-c2ccccc2)cc1	none
O=C(O)CCC(=O)Nc1ccc(-c2nc3ccc(C(=O)c4ccccc4)cc3[nH]2)cc1	rCAG RNA binder 45 | rCAG bind conf 35 | DNA CAG counter 7.9
Cc1ccc(NC(=S)C2=C(O)c3ccccc3N(C)S2(=O)=O)cc1	rCAG RNA binder 59 | rCAG bind conf 35 | DNA CAG counter 8.7
CCOC(=O)c1sc(N2C(=O)C(O)=C(C(=O)c3ccc(C)o3)C2c2cccc([N+](=O)[O-])c2)nc1C (stereo unspecified)	rCAG RNA binder 55 | rCAG bind conf 78 | DNA CAG counter 42
CCNC(=O)C1CCCN(C(=O)c2cccc(Cl)c2)CC1 (stereo unspecified)	none
COC(=O)c1sc(N2C(=O)C(O)=C(C(=O)c3ccc(C)o3)C2c2ccc([N+](=O)[O-])cc2)nc1C (stereo unspecified)	rCAG RNA binder 66 | rCAG bind conf 68 | DNA CAG counter 28 | DNA CAG DR 3.3
O=C(O)CC1S/C(=N/N=C/c2ccc(-c3ccc(Cl)c([N+](=O)[O-])c3)o2)NC1=O (stereo unspecified)	rCAG RNA binder 35 | rCAG bind conf inactive | DNA CAG counter 8.0
Cc1ccc(S(=O)(=O)c2cc(C)cc(S(=O)(=O)Nc3ccc(C(=O)O)cc3)c2C)cc1	none
Cc1ccc(S(=O)(=O)N2[C@@H](c3ccc(Br)cc3)C(C(=O)O)=CC[C@H]2c2ccc3c(c2)OCO3)cc1	rCAG RNA binder 67 | rCAG bind conf 60 | DNA CAG counter 23
O=C1NN(c2ccccc2)C(=O)/C1=C/c1ccc(-c2ccc(C(=O)O)cc2)o1	none
